# Assay outcomes deposited in PubChem BioAssay by several laboratories.
# VCAM1 TNFa inh = reduces TNF alpha induced VCAM1 expression in HUVEC; 95,000 compounds, 0.48% hits; HUVEC TNFa-induced VCAM-1 immunofluorescence, high-content imaging; inhibition, % at 2 µM;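 active = inhibition above the batch mean plus 3 SD, with images confirmed as a hit by eye, cut at about 37% in these data; inconclusive = inhibition above that limit but hit not confirmed in images; inactive = inhibition not above that limit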;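 also: 0% = TNF-stimulated DMSO wells and 100% = unstimulated control wells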
# HUVEC tox TNFa = toxic to HUVEC cells under TNF alpha stimulation. HUVEC TNFalpha-stimulated, Hoechst cell count, imaging. cell count reduction, % at 2 µM. 93,000 compounds, 0.17% hits;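 active = cell count reduction exceeding the screen mean by over 5 SD, scaled to untreated wells per plate, cut at about 78% in these data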;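 also: cells counted after 24 h of TNF alpha exposure following the 1 h pretreatment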
# Phagocyt inh = blocks phagocytosis by macrophages; J774A.1 macrophage IgG-bead phagocytosis, imaging; inhibition, % at 5 µM; 110,000 compounds, 0.07% hits; AID 1029;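 active = inhibition above the mean of the plate negative controls plus 5 SD, cut at about 13% in these data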;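 also: phagocytic index as fraction of beads internalized from green versus red external bead signal; plate controls were DMSO negative control for no effect and cytochalasin-D positive control for full effect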
# E-sel TNF inh = TNF alpha driven E-selectin expression inhibition | HUVEC TNFa-induced E-selectin immunofluorescence, high content | inhibition, % at 2 µM | 120,000 compounds, 0.71% hits | AID 1246;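 active = inhibition above the batch mean plus 3 SD, and confirmed as a hit on visual image review, cut at about 43% in these data; inconclusive = passes the inhibition cutoff but fails visual image review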;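 also: 0% = TNF-stimulated DMSO wells and 100% = unstimulated control wells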
# cytoskel mod = alters cytoskeleton assembly in HUVEC cells | AID 836 | 91,000 compounds, 0.18% hits | HUVEC TNFa F-actin phalloidin imaging, high content | inhibition, % at 2 µM;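 active = inhibition above the batch mean plus 3 SD and confirmed as a hit by visual image inspection, cut at about 30% in these data, passing the limit was not always enough; inconclusive = above the inhibition threshold but rejected on visual inspection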
# INS promoter inh = TRM-6 insulin promoter activity inhibition; TRM-6 cells (human fetal islet line), insulin promoter-eGFP reporter, imaging; reporter expression induced with tamoxifen; AID 1273; 130,000 compounds, 0.9% hits; inhibition, % at 2 µM;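 active = inhibition above the mean plus 3 SD, with well images judged a real hit on visual review, cut at about 60% in these data, passing the limit was not always enough; inconclusive = inhibition over the cutoff but images rejected on review; inactive = inhibition not above the cutoff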
# Starred values were filed as active, the others as inactive; ? = inconclusive; . = no result shown; [ ] = another dose, or the depositor's remark. An excerpt weighted towards active compounds, which were near 1.6% of everything screened.
SMILES,VCAM1 TNFa inh,HUVEC tox TNFa,Phagocyt inh,E-sel TNF inh,cytoskel mod,INS promoter inh
CC(=O)C(=Nc1ccccc1Cl)NNc1ccc(Cl)cc1,4,-16,.,-26,17,75*
CC(C)(C)NC(=O)NC(=O)CN1CCN(c2ncc(C(F)(F)F)cc2Cl)CC1,13,3,1,9,-14,68*
COc1ccc(OC)c(C2=Nn3c(nnc3-c3cc(OC)c(OC)c(OC)c3)SC2)c1,-12,-7,-1,-41,-29,.
CCCCN1C(=O)C2C3C=CC(C2C1=O)C1C2C(=O)N(CCCC)C(=O)C2C31 (centres undefined),.,.,-5,72*,.,.
Cc1ccc(Oc2cc(C)nc(-c3ccccc3O)n2)cc1,8,-16,-1,.,1,.
COc1cccc(CN2CCN(Cc3ccc(O)c(OC)c3)CC2CCO)c1 (centres undefined),.,.,.,.,.,-56
O=C1N/C(=N/N=C/c2ccccc2)SC1(c1ccccc1)c1ccccc1,4,-2,1,.,-15,.
CCCCCn1nc(C)c(/C=N\NC(=O)c2cc(C)oc2C)c1C,10,-17,.,14,18,85*
CCOC(=O)C1=C(c2ccccc2)N(C)C(=O)NC1c1ccc(O)c(OC)c1 (centres undefined),15,-13,-3,66*,-12,.
O=C(O)C1C2C=CC(C2)C1C(=O)NCCCc1ccccc1 (centres undefined),.,.,-4,68*,.,23
COC(=O)[C@@H]1CC[C@H](C)[C@@H](c2ccc(C)cc2)N1C(=O)c1ccc(/C=N/O[C@@H](C)c2cn([C@H](CO)Cc3ccccc3)nn2)cc1,.,.,.,-32,.,5
Clc1ccc(-c2csc(N3CCOCC3)n2)cc1,.,.,.,-50,.,73*
Cc1ccc(-n2c(SCC(=O)Nc3nccs3)nc3c(c2=O)SCC3)cc1,.,.,-2,97*,.,.
Cc1cc(C(=O)CN2C(=O)NC(c3ccccc3)(c3ccccc3)C2=O)c(C)n1Cc1ccco1,0,5,0,74*,27,.
Cc1noc(NS(=O)(=O)c2ccc(NC(=O)Nc3ccc(Cl)c(Cl)c3)cc2)c1C,0,8,3,4,-4,75*
O=[N+]([O-])c1cccnc1N1CCN(c2ccc(F)cc2)CC1,.,.,.,.,.,39
Clc1cccc(CSc2nnc(-c3sccc3-n3cccc3)o2)c1,-3,-7,.,82*,.,-5
COc1ccccc1-n1c(SCC(=O)N2CCc3ccccc32)nc2c(c1=O)SCC2,11,-31,1,.,13,.
CCCCNC(=O)CSc1cc(=O)n(C)c2ccccc12,0,40,0,.,31*,.
COc1cc(NC(=O)CCc2nc(-c3cccs3)no2)cc(OC)c1OC,21,-1,0,-26,3,28
Cc1ccc(NC(=O)CNc2ccc(OC(C)C)cc2)c(C)c1,2,-29,.,17,23,75*
COc1cc(OC)c2c(c1)C(=O)OC2,.,.,0,.,.,-7
CCCCN(C(=O)NC(=O)Nc1cccc(C)c1C)S(C)(=O)=O,90*,70,0,.,-73,43
c1ccc2c(c1)nc(NC1CCCCC1)c1nncn12,9,-16,1,.,12,.
Cn1c(C(=O)NCCN2CCOCC2)cc2sccc21,64,88*,-1,.,-14,.
SMILES,VCAM1 TNFa inh,HUVEC tox TNFa,Phagocyt inh,E-sel TNF inh,cytoskel mod,INS promoter inh
CCN(C(=O)CCS(=O)(=O)c1ccc(Br)cc1)c1ccc2c(c1)OCO2,.,.,2,96*,.,.
CCOc1cccc(C(=O)Nc2cccc(-c3nc4ncccc4o3)c2C)c1,.,.,2,-3,.,-1
O=C(c1cccc(-c2ccc(O)cc2)c1)N1CCN(c2ccc(F)cc2)CC1,.,.,.,.,.,68*
CCCCc1n[nH]c(=S)n1Cc1ccc(Cl)cc1,.,.,.,-16,.,-27
N=C1C(c2nc3ccccc3s2)=C(O)CN1Cc1ccccc1,-13,-20,.,-6,-16,16
CC(C)(C)CC(=O)NCc1ccc(F)cc1,18,14,0,14,-17,73*
Cc1cccc(OCCN2CSC(=S)N(C)C2)c1,43*,14,0,.,4,.
CC(C)(C)c1cc(OC(=O)c2ccncc2)ccc1O,-2,-3,.,93*,2,50
O=C(CSc1ccc2ccccc2n1)Nc1nsc(-c2ccc(Cl)cc2)n1,.,.,31*[artifact],42,.,.
COc1ccc(OC)c(NS(=O)(=O)c2ccc(N3CCCC3=O)cc2)c1,41*,64,8,.,-9,.
S=C(NCc1ccco1)Nc1cc(Cl)c(Cl)cc1Cl,.,.,-4,29,.,.
Cc1nc(-c2cccnc2)sc1C(=O)Nc1cccc(C(F)(F)F)c1,7,-22,.,24,52*,3
CCC(=O)NC(=S)Nc1ccc(NC(=O)c2cc3ccccc3o2)c(OC)c1,.,.,.,16,.,.
Cc1ccc(Cl)c(OCC(=O)Nc2sc(C)c(C)c2C#N)c1,.,.,-11,.,.,.
CCOC(=O)C1=C(c2ccccc2)NC(=O)NC1c1ccc(O)c(OCC)c1 (centres undefined),.,.,.,-3,.,.
O=C1c2ccccc2S(=O)(=O)N1CC1CC(c2ccccc2)=NO1 (centres undefined),-38,-32,-1,22,-8,27
CCC(=O)Nc1cc(C)c(NC(=O)C23CC4CC(CC(C4)C2)C3)cn1,15,35,.,-12,-11,76*
COc1ccc(C2=NOC(CN3C(=O)c4ccccc4S3(=O)=O)C2)cc1 (centres undefined),-1,-22,38*,-6,0,-24
NC(=O)C1CCN(C(=O)CCC(=O)c2ccc(Br)cc2)CC1,.,.,.,-2,.,.
Cc1cc(C)c(C#N)c(SCc2nc3ccccc3[nH]2)n1,17,-46,0,-29,34*,10
CCOC(=O)C1(CCCc2ccccc2)CCN(C(=O)C2CCCO2)CC1 (centres undefined),.,.,.,-4,.,.
O=C1CC(c2cc(Br)ccc2F)c2cc3c(cc2N1)CCC3 (centres undefined),82*,.,9,-5,-40,27
CCn1c(=O)n(-c2ccc(Cl)cc2)c(=O)c2c3c(sc21)COC(C)(C)C3,-9,13,.,-9,4,74*
CC(C)C(=O)c1cc2c(cc1NC(=O)c1ccccc1)OCCO2,1,-2,.,-15,-14,89*
CCOC(=O)c1sc2nc3c(cc2c1N)COC(C)(C)C3,0,-5,.,6,14,81*
SMILES,VCAM1 TNFa inh,HUVEC tox TNFa,Phagocyt inh,E-sel TNF inh,cytoskel mod,INS promoter inh
Cc1ccc(OCC(=O)N/N=C/c2cccn2C)cc1,10,-2,.,24,3,71*
CCCOc1ccc(C(=O)CCN2CCN(C(=O)OCC)CC2)cc1,.,.,.,.,.,21
CC(c1ccco1)N(C(=O)C12CC3CC(CC(C3)C1)C2)c1ccccn1 (centres undefined),8,-10,1,100*,3,.
O=C(COC(=O)c1cccc(NS(=O)(=O)c2ccc(F)c(F)c2)c1)NC(=O)NC1CCCCC1,.,.,.,.,.,-3
CNS(=O)(=O)c1cccc(C(=O)OCC(=O)Nc2ccc(OC)cc2[N+](=O)[O-])c1,.,.,.,7,.,53
CCOC(=O)c1ccc(NC(=O)Cn2nnc(-c3ccccc3)n2)cc1,88*,98*,-1,.,23,-21
COc1cccc(Nc2c3c(nc4c(-c5ccccc5)c(C)nn24)CCC3)c1,.,.,-5,.,.,94*
Cc1cc(C)nc(SCC(=O)Nc2nonc2N)n1,.,.,.,.,.,-31
